From the supplement of paper PMC10849652
The full data set covers some 8,800 targets. This sample favours those with a hit. About 0.5% of all pairs of compound and target were hits.

How the values were obtained:
Test in all cases: log2 fold change, soluble protein after heating vs DMSO (PISA); higher = thermal stabilisation; K562 lysate, 10 uM; active = over 0.2 and 3.5 SD of the protein, either way, in both replicates (recomputed)
alvocidib = compound: CN1CC[C@H](c2c(O)cc(O)c3c(=O)cc(-c4ccccc4Cl)oc23)[C@H](O)C1 [alvocidib]
Outline: (§1)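 Soluble protein was defined as the supernatant remaining after 21,000xg for 90 min, following pooling of heated aliquots and adjustment to 0.5% NP-40 at 4°C. Before that, crude K562 extract at 1 mg/mL protein in PBS pH 7.4 with 1 mM MgCl2 was treated with 10 μM compound for 30 min and heated for 3 min across 48°C-58°C. Quantification used TMTpro 16plex LC-MS/MS with channel sums equalised, and values are log-two fold changes in thermal stability relative to solvent controls from duplicates.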

[1] = compound: COc1cc2nc(-c3cc(F)ccc3O)nc(N[C@@H]3CNC[C@H]3C(C)(C)O)c2cc1OC
Outline: as §1

defactinib = compound: CNC(=O)c1ccc(Nc2ncc(C(F)(F)F)c(NCc3nccnc3N(C)S(C)(=O)=O)n2)cc1 [defactinib]
Outline: as §1

Tubastatin A = compound: CN1CCc2c(c3ccccc3n2Cc2ccc(C(=O)NO)cc2)C1 [Tubastatin A]
Outline: as §1

[2] = compound: CNC(=O)C1=CC=CC=C1NC2=NC(=NC=C2Cl)NC3=C(C=C(C=C3)N4CCOCC4)OC
Outline: as §1

[3] = compound: CNc1nc(-c2ccc3c(N)n[nH]c3c2)cc(N2C[C@@H](C(=O)NC3CCCCC3)CC[C@H]2C)n1
Outline: as §1

encorafenib = compound: COC(=O)N[C@@H](C)CNc1nccc(-c2cn(C(C)C)nc2-c2cc(Cl)cc(NS(C)(=O)=O)c2F)n1 [encorafenib]
Outline: as §1

[4] = compound: COC(=O)[C@H](CCSC)NC(=O)C1=C(C=C(C=C1)NC[C@H](CS)N)C2=CC=CC=C2
Outline: as §1

alisertib = compound: COc1cc(Nc2ncc3c(n2)-c2ccc(Cl)cc2C(c2c(F)cccc2OC)=NC3)ccc1C(=O)O [alisertib]
Outline: as §1

gefitinib = compound: COc1cc2ncnc(Nc3ccc(F)c(Cl)c3)c2cc1OCCCN1CCOCC1 [gefitinib]
Outline: as §1

Measured: log2 fold change

TENM4 (UniProt Q6N022)
Chain of UniProt Q6N022 (Q6N022 whole entry, looked up): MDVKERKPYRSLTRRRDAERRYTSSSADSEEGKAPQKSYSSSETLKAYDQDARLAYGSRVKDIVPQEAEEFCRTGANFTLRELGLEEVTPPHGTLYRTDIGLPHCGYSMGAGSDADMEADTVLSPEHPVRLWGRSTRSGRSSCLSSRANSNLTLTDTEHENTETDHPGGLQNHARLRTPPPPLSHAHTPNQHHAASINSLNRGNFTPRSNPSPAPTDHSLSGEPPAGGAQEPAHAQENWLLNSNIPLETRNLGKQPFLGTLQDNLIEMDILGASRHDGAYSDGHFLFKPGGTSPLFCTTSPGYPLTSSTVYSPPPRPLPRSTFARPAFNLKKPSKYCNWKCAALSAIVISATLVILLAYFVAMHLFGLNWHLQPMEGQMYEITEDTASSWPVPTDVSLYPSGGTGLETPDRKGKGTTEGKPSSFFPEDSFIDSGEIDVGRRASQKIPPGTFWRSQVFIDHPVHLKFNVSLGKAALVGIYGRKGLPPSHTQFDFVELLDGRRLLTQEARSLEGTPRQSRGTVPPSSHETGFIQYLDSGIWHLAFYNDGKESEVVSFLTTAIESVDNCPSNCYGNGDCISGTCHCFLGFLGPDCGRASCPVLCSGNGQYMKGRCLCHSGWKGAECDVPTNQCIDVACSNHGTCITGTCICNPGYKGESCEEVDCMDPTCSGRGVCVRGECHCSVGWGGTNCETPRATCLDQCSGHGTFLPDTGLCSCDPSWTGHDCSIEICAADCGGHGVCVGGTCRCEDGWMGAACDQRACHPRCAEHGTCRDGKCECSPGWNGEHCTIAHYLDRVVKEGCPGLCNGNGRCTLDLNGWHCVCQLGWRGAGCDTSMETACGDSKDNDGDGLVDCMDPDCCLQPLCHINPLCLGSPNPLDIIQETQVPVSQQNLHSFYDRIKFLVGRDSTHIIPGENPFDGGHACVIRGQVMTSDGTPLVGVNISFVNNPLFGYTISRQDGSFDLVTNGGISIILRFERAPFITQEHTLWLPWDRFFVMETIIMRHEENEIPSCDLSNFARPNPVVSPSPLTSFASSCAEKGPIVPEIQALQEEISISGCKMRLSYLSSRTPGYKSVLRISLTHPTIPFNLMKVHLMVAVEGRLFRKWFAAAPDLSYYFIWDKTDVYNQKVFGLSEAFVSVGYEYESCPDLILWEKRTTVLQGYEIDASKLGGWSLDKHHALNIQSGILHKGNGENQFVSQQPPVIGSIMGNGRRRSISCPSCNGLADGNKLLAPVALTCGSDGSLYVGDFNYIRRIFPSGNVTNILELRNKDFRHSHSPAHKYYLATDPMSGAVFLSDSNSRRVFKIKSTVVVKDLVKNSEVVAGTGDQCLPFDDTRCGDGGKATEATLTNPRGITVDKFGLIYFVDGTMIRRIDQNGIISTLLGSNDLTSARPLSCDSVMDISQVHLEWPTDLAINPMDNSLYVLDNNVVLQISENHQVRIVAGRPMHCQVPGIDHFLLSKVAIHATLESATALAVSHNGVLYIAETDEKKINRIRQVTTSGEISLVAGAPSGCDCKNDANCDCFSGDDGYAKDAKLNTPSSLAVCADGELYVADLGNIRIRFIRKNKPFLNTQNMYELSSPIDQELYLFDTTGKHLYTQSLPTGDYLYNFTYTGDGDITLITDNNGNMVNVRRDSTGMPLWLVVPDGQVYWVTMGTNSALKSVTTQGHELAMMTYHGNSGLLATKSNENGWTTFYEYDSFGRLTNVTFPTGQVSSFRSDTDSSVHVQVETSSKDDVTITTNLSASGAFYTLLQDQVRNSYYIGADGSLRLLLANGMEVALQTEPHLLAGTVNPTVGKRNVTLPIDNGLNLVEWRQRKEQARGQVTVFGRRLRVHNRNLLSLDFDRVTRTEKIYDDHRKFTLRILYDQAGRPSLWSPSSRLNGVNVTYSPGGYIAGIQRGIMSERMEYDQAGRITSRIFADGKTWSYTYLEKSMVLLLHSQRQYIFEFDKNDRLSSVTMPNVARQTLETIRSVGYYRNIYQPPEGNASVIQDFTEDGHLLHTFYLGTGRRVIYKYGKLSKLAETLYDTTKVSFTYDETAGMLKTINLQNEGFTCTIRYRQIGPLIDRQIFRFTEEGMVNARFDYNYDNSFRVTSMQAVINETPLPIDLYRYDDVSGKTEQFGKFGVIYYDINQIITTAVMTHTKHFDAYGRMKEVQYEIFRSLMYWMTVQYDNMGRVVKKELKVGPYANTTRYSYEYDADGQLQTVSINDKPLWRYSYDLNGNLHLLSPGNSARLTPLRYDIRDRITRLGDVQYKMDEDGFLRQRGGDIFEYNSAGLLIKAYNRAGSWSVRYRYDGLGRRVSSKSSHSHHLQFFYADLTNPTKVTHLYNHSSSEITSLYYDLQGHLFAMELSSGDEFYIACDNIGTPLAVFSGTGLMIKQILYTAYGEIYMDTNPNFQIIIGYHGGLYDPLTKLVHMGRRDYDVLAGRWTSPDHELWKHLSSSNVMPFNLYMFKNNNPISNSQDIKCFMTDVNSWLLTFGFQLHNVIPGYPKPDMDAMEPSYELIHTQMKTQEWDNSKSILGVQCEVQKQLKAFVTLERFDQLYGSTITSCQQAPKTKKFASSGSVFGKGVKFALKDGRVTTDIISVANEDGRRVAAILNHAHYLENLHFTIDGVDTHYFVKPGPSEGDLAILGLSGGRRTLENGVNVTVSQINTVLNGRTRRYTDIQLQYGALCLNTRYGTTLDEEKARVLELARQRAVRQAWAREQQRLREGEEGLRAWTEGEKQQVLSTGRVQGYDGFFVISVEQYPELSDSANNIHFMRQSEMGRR
inactive: alvocidib 0.03 | [1] 0.024

TCF3 (UniProt X6REB3)
inactive: alvocidib -0.168 | defactinib -0.149

TEDC1 (UniProt Q86SX3)
Chain of UniProt Q86SX3 (Q86SX3 whole entry, looked up): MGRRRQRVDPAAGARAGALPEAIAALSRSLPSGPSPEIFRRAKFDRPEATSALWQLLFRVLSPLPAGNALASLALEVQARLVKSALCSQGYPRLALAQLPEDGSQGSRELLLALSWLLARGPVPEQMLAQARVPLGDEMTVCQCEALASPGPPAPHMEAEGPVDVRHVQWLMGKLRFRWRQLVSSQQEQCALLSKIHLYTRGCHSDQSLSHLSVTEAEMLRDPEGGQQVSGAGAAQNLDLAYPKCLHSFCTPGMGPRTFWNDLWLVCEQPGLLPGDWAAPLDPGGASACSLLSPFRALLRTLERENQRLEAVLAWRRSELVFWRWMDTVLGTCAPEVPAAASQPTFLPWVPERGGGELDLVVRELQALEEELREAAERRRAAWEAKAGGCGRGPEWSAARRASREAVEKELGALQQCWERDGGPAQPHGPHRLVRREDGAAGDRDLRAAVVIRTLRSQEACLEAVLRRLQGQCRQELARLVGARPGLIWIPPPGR
inactive: Tubastatin A -0.254 | [2] 0.038 | [3] 0.051 | encorafenib 0.094 | [4] 0.047 | alisertib -0.019 | [1] -0.008 | gefitinib 0.047

THAP9 (UniProt Q9H5L6)
Chain of UniProt Q9H5L6 (Q9H5L6 whole entry, looked up): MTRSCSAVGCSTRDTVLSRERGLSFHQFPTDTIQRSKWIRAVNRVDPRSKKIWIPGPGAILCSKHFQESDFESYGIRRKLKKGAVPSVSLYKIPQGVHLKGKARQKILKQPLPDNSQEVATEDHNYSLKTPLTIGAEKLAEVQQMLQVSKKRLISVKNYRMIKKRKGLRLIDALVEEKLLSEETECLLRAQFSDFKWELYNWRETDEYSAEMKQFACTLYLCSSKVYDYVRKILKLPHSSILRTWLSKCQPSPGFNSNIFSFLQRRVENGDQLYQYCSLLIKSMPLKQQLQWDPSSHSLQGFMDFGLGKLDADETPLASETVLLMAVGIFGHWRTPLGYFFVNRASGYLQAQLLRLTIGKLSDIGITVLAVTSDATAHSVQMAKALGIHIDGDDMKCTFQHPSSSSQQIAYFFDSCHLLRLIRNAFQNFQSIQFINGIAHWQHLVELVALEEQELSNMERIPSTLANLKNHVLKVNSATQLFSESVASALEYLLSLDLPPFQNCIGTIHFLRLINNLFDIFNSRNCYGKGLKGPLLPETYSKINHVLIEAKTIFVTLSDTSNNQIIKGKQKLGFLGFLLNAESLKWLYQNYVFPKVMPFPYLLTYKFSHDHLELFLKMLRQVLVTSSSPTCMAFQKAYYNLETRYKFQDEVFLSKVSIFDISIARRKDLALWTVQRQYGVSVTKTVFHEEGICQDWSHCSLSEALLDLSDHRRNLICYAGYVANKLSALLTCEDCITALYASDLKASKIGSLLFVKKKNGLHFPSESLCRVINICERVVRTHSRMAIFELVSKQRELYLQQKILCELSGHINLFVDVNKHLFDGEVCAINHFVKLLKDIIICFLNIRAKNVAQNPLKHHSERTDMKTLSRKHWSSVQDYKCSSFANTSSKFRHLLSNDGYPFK
inactive: alvocidib -0.249 | Tubastatin A 0.053 | defactinib -0.067 | [3] 0.476 | encorafenib -0.009 | [4] 0.085 | [1] 0.179

TLE3 isoform 5 (UniProt Q04726)
Chain of UniProt Q04726 (Q04726 whole entry, looked up): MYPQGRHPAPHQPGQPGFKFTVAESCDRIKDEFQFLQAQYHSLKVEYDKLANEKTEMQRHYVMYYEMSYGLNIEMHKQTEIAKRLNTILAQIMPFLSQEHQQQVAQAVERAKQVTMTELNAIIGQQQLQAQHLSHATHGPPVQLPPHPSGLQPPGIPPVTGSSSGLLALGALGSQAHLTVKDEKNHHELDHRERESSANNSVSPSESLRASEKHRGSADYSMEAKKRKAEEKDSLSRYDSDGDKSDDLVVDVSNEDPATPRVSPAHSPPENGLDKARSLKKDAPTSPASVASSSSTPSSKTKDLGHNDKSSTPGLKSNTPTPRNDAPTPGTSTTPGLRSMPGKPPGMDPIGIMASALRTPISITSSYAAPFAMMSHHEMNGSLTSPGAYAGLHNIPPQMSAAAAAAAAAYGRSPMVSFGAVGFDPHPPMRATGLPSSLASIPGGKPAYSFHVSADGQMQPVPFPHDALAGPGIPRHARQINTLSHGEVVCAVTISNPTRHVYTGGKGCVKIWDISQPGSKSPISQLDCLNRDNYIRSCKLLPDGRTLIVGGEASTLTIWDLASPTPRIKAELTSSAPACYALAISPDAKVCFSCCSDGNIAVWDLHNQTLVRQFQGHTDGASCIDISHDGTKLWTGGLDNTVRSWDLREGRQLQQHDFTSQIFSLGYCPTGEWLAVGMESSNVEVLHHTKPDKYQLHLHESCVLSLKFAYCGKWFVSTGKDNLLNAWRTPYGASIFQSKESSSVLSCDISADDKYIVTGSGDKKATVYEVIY
inactive: alvocidib -0.153 | Tubastatin A -0.06 | [2] 0.004 | [3] 0.011 | encorafenib -0.02 | [4] 0.002 | alisertib 0 | [1] 0.008 | gefitinib 0.009
